Assay outcomes deposited in PubChem by National Center for Advancing Translational Sciences (NCATS).
LASV entry inh: qHTS for Inhibitors of binding or entry into cells for Lassa Virus; hit rate 1.2% among 300,000; Lassa virus pseudotype entry inhibition, cell reporter; Potency, µM (top dose mostly 37.9 µM), for the others: at the top dose activity change, negative = inhibition, hits mostly inhibitors; AID 540256, 2011; calls by dose curve; tested in HEK293 cells; further: potency means the concentration at half of the fitted maximal effect; nearly all actives have a fitted effect of over 50% in size
HCV inh: qHTS Assay for Inhibitors of Hepatitis C Virus (HCV); AID 651820, 2012; hit rate 3.4% among 340,000; Potency, µM (titrated, usually from 41.8 µM), without a hit: at the top dose activity change, negative = inhibition, hits mostly inhibitors; Huh7.5.1 HCVcc-Cre infection, luciferase reporter, 44 h; active means well fitted inhibition curve with a large enough effect; inconclusive means small, poorly fitted or top-dose-only effect, or another doubt; inactive means no such curve, though single readings can be large or run the other way; further: potency means the concentration at half of the fitted maximal effect
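A cell-based infection assay in which seeded cells (1,000 per well) receive test compound after 4 h, are inoculated with HCVcc-Cre at approximately 0.5 moi, and are incubated 44 h before luminescence detection.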
MARV entry inh: qHTS for inhibitors of binding or entry into cells for Marburg Virus; Marburg virus pseudotyped entry inhibition, cell reporter; hit rate 1.8% among 300,000; Potency, µM (top dose mostly 37.8 µM), without a hit: top-dose activity change, negative = inhibition, actives largely listed as inhibitors; calls by dose curve; tested in HEK293 cells; further: potency means the concentration at half of the fitted maximal effect
FMDV antiviral: High Throughput Screening for Foot and Mouth Disease Virus Antivirals; Potency, µM (titrated, usually from 57.9 µM), without a hit: at the highest dose activity change, negative = inhibition, most hits filed as inhibitors; FMDV antiviral cell-based qHTS; hit rate 1.2% among 410,000; calls by dose curve; tested in HEK293T cells; further: read-out not given here; potency means the concentration at half of the fitted maximal effect; nearly all actives have a fitted effect of over 45% in size
HCMV antiviral: qHTS Assay for inhibitors of the human cytomegalovirus (HCMV). HFF cells, HCMV-luciferase reporter, 72 h; stronger effect = lower value. activity change, negative = inhibition, % at 57.5 µM. hit rate 4.5% among 410,000; in the data active means activity change below about -60%; inconclusive means no clear call, values can overlap the other calls; inactive means above about -39%
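Human foreskin fibroblasts infected with luciferase-reporter HCMV at MOI 1 PFU/cell, compounds at two doses. Luciferase measured 72 h post infection; normalized to buffer-only basal and Salinomycin (10uM) controls.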
The depositor's hits bear a star; [ ] = dose if it differs, or a comment. Only some compounds are listed: those with a hit (about 7.9% of all), similar ones and a draw of the others. On the % scale 0 is the no-effect control and ±100 the full control effect.

`COc1ccc2nc(N/C(N)=N/C(=S)Nc3ccc(C)c(C)c3)nc(C)c2c1` gave LASV entry inh 2.5%, HCV inh 3.98µM* and MARV entry inh 2.8%.
Screening Cc1cccc(-n2cnc3cc(C(=O)NCC4CCCO4)ccc32)c1 (stereo unspecified) returned FMDV antiviral -9.0% and HCMV antiviral -1.9.
`CCOc1ccc2c(c1)c(C(C)=O)c(C)n2-c1ccccc1` gave LASV entry inh 2.7%, HCV inh 11.2µM*, MARV entry inh 0.4%, FMDV antiviral -20.0% and HCMV antiviral inconclusive.
For Cc1onc(-c2ccc(Cl)cc2)c1-c1ccnc(SCC(=O)Nc2ccc(C(C)C)cc2)n1 the results were LASV entry inh -23.2%[46.1 µM], HCV inh -28.6%, MARV entry inh inconclusive, FMDV antiviral -19.4% and HCMV antiviral -17.8.
`Cc1cc(C(=O)N/N=C/c2ccc[nH]2)n[nH]1` gave LASV entry inh 6.7%, HCV inh 1.41µM*, MARV entry inh -2.0%[46.1 µM], FMDV antiviral 0.2% and HCMV antiviral inconclusive.
COc1ccc(NC(=O)Cn2c(=O)n(-c3cccc(C)c3)c(=O)c3c2c2cc(C)ccc2n3C)cc1Cl was read as LASV entry inh inconclusive, MARV entry inh -10.2%[46.1 µM], FMDV antiviral -13.6% and HCMV antiviral 8.0.
For COc1ccc(-c2cn(CCN)c(-c3ccncc3)n2)cc1 the results were HCV inh inconclusive, FMDV antiviral -0.3% and HCMV antiviral 3.0.
`CCC(=O)Nc1nnc(SCC(=O)c2ccc3c(c2)Cc2ccccc2-3)s1` gave LASV entry inh 6.51µM*, HCV inh 13.3%, MARV entry inh inconclusive and HCMV antiviral -18.6.
Cc1cccc(OCc2nnc(SCC(=O)Nc3cccc(C(=O)N4CCOCC4)c3)o2)c1C was read as LASV entry inh -0.5%, HCV inh 21.8%, MARV entry inh -3.0%, FMDV antiviral -13.8% and HCMV antiviral -21.8.
Cc1c(N2C(=O)/C(=C\c3ccccc3O)SC2=S)c(=O)n(-c2ccccc2)n1C was read as HCV inh 5.4%, FMDV antiviral inconclusive and HCMV antiviral -26.5.
`CC1(C(=O)NCc2ccccn2)CCN1C(=O)Cc1ccc(Cl)cc1Cl` (stereo unspecified) gave FMDV antiviral -12.0% and HCMV antiviral inconclusive.
Screening COc1ccc([C@@H]2[C@@H](C(=O)N3CCOCC3)CC(=O)N2S(=O)(=O)c2ccc(F)cc2)cc1 returned HCMV antiviral 4.0.
Screening COC(=O)c1cc(NC(=O)CC2CCCC2)cc(C(=O)OC)c1 returned LASV entry inh 0.8%, HCV inh -29.8%, MARV entry inh inconclusive, FMDV antiviral -18.2% and HCMV antiviral -63.7*.
Screening O=[N+]([O-])c1cccc(-c2cc(-c3cc(Br)ccc3O)[nH]n2)c1 returned LASV entry inh inconclusive, HCV inh 10µM*, MARV entry inh inconclusive, FMDV antiviral 28.2µM* and HCMV antiviral inconclusive.
COc1ccc(N(CC(=O)NCCc2cccc(C)c2)S(=O)(=O)c2c(C)nn(C)c2C)cc1 was read as LASV entry inh -12.5%[46.1 µM], MARV entry inh inconclusive, FMDV antiviral -24.1% and HCMV antiviral -9.6.
For CCCCCC1C(=O)O[C@H](C)[C@@H](NC(=O)c2cccc(NC=O)c2O)C(=O)OC(C)C1OC(=O)CC(C)C (stereo partly specified) the results were FMDV antiviral 39.8µM*.
CC1CCCN(Cc2nc3c(c(=O)n(C)c(=O)n3C)n2Cc2ccc(Cl)cc2Cl)C1 (stereo unspecified) was read as LASV entry inh 9.4%[46.1 µM], MARV entry inh 2.3%[46.1 µM], FMDV antiviral -9.0% and HCMV antiviral 3.3.
O=C(C1CCCN(S(=O)(=O)c2cccc3nsnc23)C1)N1CCN(c2ccccc2F)CC1 (stereo unspecified) was read as LASV entry inh -20.4%[46.1 µM], MARV entry inh -6.9%[46.1 µM], FMDV antiviral -9.5% and HCMV antiviral inconclusive.
O=C(O)c1cccc(COc2ccc(CO)cc2Cl)c1 was read as LASV entry inh 0.291µM*, HCV inh 0.0%, MARV entry inh inconclusive and HCMV antiviral 24.5.
For COc1ccc(CNC(=O)C2CCN(S(=O)(=O)N3CCCC3)CC2)cc1 the results were HCV inh -2.9%, FMDV antiviral -23.3% and HCMV antiviral active.
